About 83,000 compounds went through this panel and 20% of them were active in at least one assay; those are over-represented in the sample as a whole.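 Single-concentration screen, 48 h exposure, 96-well plates. Endpoint: percent growth. Below 10 = active.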 Values without a mark were called inactive. Activity calls are given as the source filed them.

Common to all, as to assay: NCI-60 one-dose screen, 48 h (100 = growth as untreated, 0 = no growth, -100 = all killed)
Conditions in all cases: 10 µM unless noted

Assay [1] deals with SR leukemia.
The subject of assay [2] is RPMI-8226 leukemia.
The test system of assay [3] is OVCAR-8 ovarian.
The subject of assay [4] is OVCAR-5 ovarian.
The test system of assay [5] is OVCAR-4 ovarian.
Assay [6] relates to SK-OV-3 ovarian.
For assay [7], the system named is IGROV1 ovarian.
Assay [8] relates to OVCAR-3 ovarian.
For assay [9], the system named is HS 578T breast.
In assay [10] the test system is NCI/ADR-RES ovarian.

Consider `C=C(C)[C@@H]1CC[C@]2(C(=O)N3CCN(C)CC3)CC[C@]3(C)[C@H](CC[C@@H]4[C@@]5(C)CCC(=O)C(C)(C)[C@@H]5CC[C@]43C)[C@@H]12`, for which the growth in assay [1] is -12.1% (active); in [2], 78.1%; in assay [3], 87.1%; in assay [4], 92.5%; in assay [5], 83.5%; in assay [6], 104%. In addition, the growth is 89.2% in assay [7], 74% in assay [8], 95.3% in assay [9] and 74.6% in assay [10].

In the case of `COc1cccc(NC(=O)c2cccc(-c3cc(=O)c4c(OC)c(OC)c(OC)cc4o3)c2)c1`, the growth in [1] was 41.9%; in assay [2] it was 17%; in [3], 47%; in assay [4], 90.1%; in assay [5], 62.6%; in assay [6], 109%. In addition, the growth is 53.3% in assay [7], 66.6% in [8], 46.2% in [9] and 64.8% in [10].

`COc1ccc(C(O)c2cc3c(N)c(C(=O)Nc4ccc(Br)cc4)sc3nc2C)cc1` (stereo not given): the growth in assay [1] is -8% (active); in assay [2] it was -4.62% (active); in [3], 30.6%; in [4], 59%; in assay [5] it was 42.9%; in assay [6], 27.7%. Moreover, the growth in [7] was 43.6%; in [8], -34.9% (active); in assay [9], 3.84% (active); in [10], 18.5%.

With `COc1ccccc1/C=N/NC1=NC2C(N1)N(C)C(=O)N2C` (stereo not given), the growth in assay [1] is 110%; in assay [2], 119%; in assay [3] it was 103%; in [4] it was 102%; in assay [5], 106%; in assay [6], 95.4%. Further, the growth is 96.4% in assay [7], 107% in assay [8], 95.1% in assay [9] and 105% in assay [10].

For `Cc1ccc(O)c(C(=O)O)c1`, the growth in assay [1] was 101%; in assay [2], 103%; in assay [3], 112%; in assay [4] it was 108%; in assay [5], 122%; in assay [6], 106%. In addition, the growth in [7] was 95.3%; in [8] it was 107%; in assay [9], 108%; in [10], 111%.

On to `Cc1ccc2[nH]c(=O)cc(-n3nncc3COc3ccc(C=O)cc3)c2c1`, for which the growth in assay [1] is 102%; in [2], 102%; in assay [3], 107%; in [4], 101%; in assay [5] it was 104%; in assay [6] it was 107%. Besides, the growth was 106% in assay [7], 102% in assay [8], 96.7% in assay [9] and 109% in [10].

For `COc1ccc2c(c1)c(CC(=O)NCCOCCOCC(=O)Nc1ccc(OC)c(C(N)=O)c1O)c(C)n2C(=O)c1ccc(Cl)cc1`, the growth in assay [1] is 90.2%; in assay [2] it was 96.9%; in assay [3], 90.3%; in [4], 112%; in assay [5], 93.7%; in assay [6] it was 109%. Moreover, the growth is 93.9% in assay [7], 103% in assay [8], 105% in [9] and 91.6% in [10].

As for `CCCCCCNC(=O)Oc1ccc(/C(=C(/CC)Cc2ccccc2)c2ccc(OCCN(CC)CC)cc2)cc1`, the growth was -27.3% (active) in assay [1]; 26.8% in assay [2]; 61.4% in assay [3]; 83.2% in assay [4]; 66.4% in assay [5]; 89% in [6]. The growth was 76.6% in [7], 72.4% in assay [8], 69.7% in assay [9] and 70.6% in assay [10].

For `CCCCCCCCOC(=O)c1ccc(O)c(OC)c1`, the growth is 85.3% in assay [1]; 89.2% in assay [2]; 96.3% in [3]; 107% in assay [4]; 78.2% in assay [5]; 103% in [6]. Besides, the growth in assay [7] was 59.8%; in [8], 101%; in assay [9] it was 97.8%; in [10] it was 96%.

Turning to `COc1cccc(CCC(=O)c2cc3c(N)c(C(=O)Nc4cccc(Cl)c4C)sc3nc2C)c1`, the growth is 9.08% (active) in assay [1]; 7.83% (active) in [2]; 24.1% in assay [3]; 28.3% in [4]; 36.9% in assay [5]; 32.4% in assay [6]. For the same compound, the growth in [7] was 24.4%; in assay [8] it was -8.82% (active); in assay [9] it was 2.96% (active); in [10], 10.7%.

With `COc1cnccc1-c1nc2ccc3[nH]ncc3c2c2c1CCCC2`, the growth in assay [1] is 8.78% (active); in assay [2] it was 61.6%; in assay [3], 69.1%; in assay [4], 74.8%; in assay [5], 85.9%; in [6], 41.9%. Also, the growth in assay [7] was 33.4%; in assay [8], 84.3%; in assay [9], -1.02% (active); in assay [10] it was 64.2%.

Consider `O=C(Nc1nc(-c2ccc(Br)cc2)cs1)c1cc(-c2ccc(Br)cc2)nc2ccc(Cl)cc12`, for which the growth in [1] is 70.4%; in [2] it was 85%; in [3] it was 88.1%; in assay [4] it was 104%; in assay [5], 82.5%; in assay [6], 78.2%. In addition, the growth was 60.5% in assay [7], 86.9% in assay [8], 95.2% in [9] and 89.7% in assay [10].

As for `CCCCCCCCCCCCCCCCCCOc1ccccc1N`, the growth in assay [1] is 75.4%; in [2], 12.1%; in assay [3], 70.9%; in assay [4] it was 101%; in assay [5], 55%; in [6] it was 74.7%. Further, the growth in assay [7] was 75.1%; in assay [8] it was 44.9%; in assay [9], 84.2%; in assay [10], 86.9%.

Regarding `Clc1cc(Cl)cc(N2N=C(c3cccc(Nc4ccncc4)c3)CC2c2ccccc2)c1` (stereo not given), the growth in assay [1] is 5.16% (active); in [2], 28.5%; in assay [3], 2.42% (active); in assay [4] it was 80.4%; in [5], 55.7%; in assay [6] it was 84.7%. Moreover, the growth in assay [7] was 39.5%; in [8] it was 67.4%; in [9] it was 80.2%; in [10], 72.1%.

For `CC(=O)N1N=C(c2cccc(Nc3ccncc3)c2)CC1c1ccccc1` (stereo not given), the growth in assay [1] is 58.3%; in assay [2], 76.2%; in assay [3] it was 88.9%; in assay [4] it was 90.1%; in assay [5], 89.7%; in [6], 84.2%. In addition, the growth in assay [7] is 96%; in assay [8], 91.7%; in [9], 83.4%; in assay [10] it was 91.9%.

As to `COc1ccc(CC(C)=C(c2ccc(OCCN(C)C)cc2)c2ccc(OCCN(C)C)cc2)cc1`, the growth in [1] is -13.2% (active); in [2], 56.2%; in [3], 86%; in assay [4], 86.8%; in assay [5] it was 90.1%; in assay [6] it was 85.7%. For the same compound, the growth in assay [7] was 74.6%; in assay [8] it was 83.8%; in [9], 74.6%; in [10], 86.4%.

Regarding `CCNC(=O)c1[nH]cc(-c2ccc(OC)cc2)c1-c1cc(OC)c(OC)c(OC)c1`, the growth in assay [1] is 19.5%; in [2], 38%; in [3] it was 66.3%; in assay [4] it was 74.6%; in assay [5], 45.7%; in assay [6], 57.7%. Besides, the growth in assay [7] is 47.4%; in assay [8], 2.53% (active); in assay [9], 45.3%; in assay [10], 19.8%.

With `CC(=O)N1c2ccccc2NC2=C(C(=O)N(C)C2(C)C)C1C` (stereo not given), the growth in [1] is 16.7%; in assay [2], 12.6%; in assay [3], 65.8%; in assay [4], 62.5%; in [5], 55.2%; in [6], 55.4%. In addition, the growth was 39.6% in assay [7], 18.1% in [8], 20.4% in assay [9] and 102% in [10].

In the case of `Cc1ccc2[nH]c(=S)n(-c3ccc(S(=O)(=O)Nc4ccc(Cl)nn4)cc3)c(=O)c2c1`, the growth was 94.2% in [1]; 103% in assay [2]; 97.7% in [3]; 103% in assay [4]; 110% in [5]; 108% in assay [6]. In addition, the growth is 105% in [7], 108% in [8], 94.4% in assay [9] and 103% in [10].

Take `c1ccc(N2N=C(c3cccc(Nc4ccncc4)c3)CC2c2ccc3c(c2)OCO3)cc1` (stereo not given): the growth in [1] is 4.46% (active); in [2], 2.64% (active); in [3], 21.7%; in assay [4] it was 43.7%; in assay [5], 33.6%; in assay [6] it was 22.1%. Moreover, the growth is 16% in [7], 7.28% (active) in assay [8], 23.8% in [9] and -1.79% (active) in assay [10].

`CCC1(CC)NC(=O)c2c(c3ccc(Cl)c(Cl)c3n2C)C1C#N` (stereo not given): the growth was 5.94% (active) in [1]; 88.6% in assay [2]; 93.6% in [3]; 81.4% in assay [4]; 91.8% in assay [5]; 91.7% in assay [6]. In addition, the growth is 74.6% in assay [7], 94.6% in assay [8], 97.1% in assay [9] and 91.5% in [10].

For `C=C1C(=O)O[C@H]2[C@H]1CC/C(COC(=O)CCCc1c[nH]c3ccccc13)=C\CC[C@@]1(C)O[C@@H]21`, the growth in assay [1] is 1.59% (active); in assay [2] it was -17.6% (active); in assay [3], 66.3%; in assay [4], 94.7%; in assay [5], 65.8%; in assay [6] it was 98.2%. Also, the growth was 45.8% in assay [7], 28.3% in assay [8], 74% in assay [9] and 72.2% in [10].

Regarding `CN1CCN(CCCOc2ccc3ncnc(Nc4ccc(Oc5cccc(C(F)(F)F)c5)c(Cl)c4)c3c2)CC1`, the growth in assay [1] was 4.03% (active); in assay [2], -21.6% (active); in [3], 24.6%; in assay [4] it was 5.84% (active); in assay [5], 2.72% (active); in [6], 21.4%. Further, the growth is -53.7% (active) in assay [7], 30.2% in [8], 26.8% in assay [9] and 34.8% in assay [10].

With `CC1(C)CC[C@]2(C(=O)NCC#CCN3CCOCC3)CC[C@]3(C)C(=CC[C@@H]4[C@@]5(C)Cc6c([nH]c7ccccc67)C(C)(C)[C@@H]5CC[C@]43C)[C@@H]2C1`, the growth in assay [1] was 90.9%; in [2] it was 57.9%; in [3], 90.8%; in assay [4], 99.6%; in assay [5], 91%; in assay [6], 97.8%. Besides, the growth in assay [7] is 116%; in [8], 95.1%; in assay [9], 107%; in assay [10], 97%.

For `Cc1ccc(/C=C/C(=O)c2ccc(N)cc2)c(C)c1`, the growth is -45.1% (active) in assay [1]; 33% in assay [2]; 17.3% in [3]; 103% in assay [4]; 73% in assay [5]; 122% in [6]. The growth is 12% in [7], 21.7% in assay [8], 100% in [9] and 62.2% in assay [10].

For `CC(=O)[C@@H]1CC[C@]2(C(N)=O)CC[C@]3(C)[C@H](CC[C@@H]4[C@@]5(C)CCC(=O)C(C)(C)[C@@H]5CC[C@]43C)[C@@H]12`, the growth in [1] was 94.4%; in assay [2] it was 80.4%; in assay [3], 109%; in assay [4], 101%; in assay [5] it was 89.1%; in [6], 90.6%. For the same compound, the growth is 107% in assay [7], 103% in assay [8], 120% in assay [9] and 98.7% in assay [10].

(Values after PubChem BioAssay (NCI).)
